Assay results from the supplement of paper PMC3334620.
The full ranking holds about 33,000 sequences; the median of “E-score (-0.5 to 0.5)” is about -0.032, and the highest 2% start at about 0.36. The list comes from a sample in which the highest values are over-represented; it also holds similar and randomly drawn sequences.

These sequences were tested against T1, Sko1 (UniProt Q02100) (assay: PBM E-score (8-mer binding enrichment) (E-score (-0.5 to 0.5)); higher = stronger / more preferred TF binding). Conditions: protein concentration: 200 nM; construct: GST-full length.
T1 sequence: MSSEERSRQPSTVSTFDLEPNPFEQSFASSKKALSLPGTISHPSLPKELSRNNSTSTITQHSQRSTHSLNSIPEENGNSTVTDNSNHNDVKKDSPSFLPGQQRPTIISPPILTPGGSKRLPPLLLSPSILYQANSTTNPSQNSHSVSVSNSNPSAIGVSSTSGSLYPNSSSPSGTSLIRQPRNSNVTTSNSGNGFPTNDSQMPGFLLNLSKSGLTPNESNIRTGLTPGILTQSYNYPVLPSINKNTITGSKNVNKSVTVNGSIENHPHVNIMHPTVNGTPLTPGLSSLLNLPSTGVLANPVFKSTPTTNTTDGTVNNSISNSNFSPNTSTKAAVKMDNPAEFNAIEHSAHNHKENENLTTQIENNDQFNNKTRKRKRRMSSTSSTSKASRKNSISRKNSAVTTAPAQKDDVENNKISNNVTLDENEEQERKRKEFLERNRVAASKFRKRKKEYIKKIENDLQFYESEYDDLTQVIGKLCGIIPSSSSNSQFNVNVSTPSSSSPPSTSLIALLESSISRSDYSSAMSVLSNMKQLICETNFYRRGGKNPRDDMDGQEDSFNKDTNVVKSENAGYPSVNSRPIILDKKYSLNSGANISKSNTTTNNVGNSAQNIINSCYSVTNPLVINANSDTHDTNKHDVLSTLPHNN
Description: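 Universal 'all 10-mer' protein binding microarrays (Agilent AMADID 015681) probed with GST-tagged S. cerevisiae TFs (full-length or DBD) made by in vitro transcription/translation (PURExpress), about 100-200 nM. Bound TF was detected with fluorescent anti-GST. Each ungapped 8-mer (which stands for itself and its reverse complement) is scored by the PBM enrichment score (E-score), a modified Wilcoxon-Mann-Whitney statistic from -0.5 to +0.5, computed with the Universal PBM Analysis Suite. Scale: above 0.35 generally sequence-specific binding.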

Sequence	PBM E-score
AAGTACGA	0.201
GTGCGTAA	0.418
ACGTATCG	0.452
CACGTTTA	0.321
ACGAAGGG	0.129
GTCCGTCA	0.179
GACACTGC	-0.0761
CCTACGCA	0.361
GCACGTTA	0.274
GGCGTACA	-0.0526
CCTCACCC	-0.148
GGTAAGAC	-0.0543
AAGCACGA	0.0735
AGACGAAA	0.199
CCTGCGGC	-0.427
GTGTGAGA	0.0436
AAGTATCT	0.0671
AAGGCTGT	-0.282
ACTTATTA	0.157
AGACGCCA	0.0116
CTCGTAAA	0.139
AACGTAAC	0.441
GACGTTAC	0.365
CCATCATC	0.0168
ACTGGTTA	0.0712

Sequence	PBM E-score
CCGACCGG	-0.294
ACGCGTAC	0.307
TACGTAGA	0.452
TCAGCCGA	-0.104
CTGCACTC	-0.16
CCACGTGG	0.177
AGCTTGCA	0.0429
CAAGTCGC	-0.173
CGTAATAC	0.451
CGCGTGAC	0.267
CATTTGTC	0.0524
AGATTTCG	0.114
CGTATTAG	0.382
CACCAGCA	0.0552
GATGACGA	0.474
CGTAATGA	0.461
CTTCTCTA	-0.284
TCACAAGA	-0.00762
ACACGTCG	0.335
AATTGTGA	0.233
AAGCGTAG	-0.0528
AAACACGT	0.413
CGTCACAG	0.438
ACGTGCAA	0.35
ACCATTAG	0.0481

Sequence	PBM E-score
CGTCGCCA	0.0172
ATTTCTTG	0.164
ACATTGAA	0.166
ACGTCTAC	0.368
CTCCGCCC	-0.254
CACGTACG	0.406
TCGCTTAA	-0.0032
ACGTAGGA	0.446
CTTAAGCA	-0.0027
CCGTGTAA	-0.0449
GTAATGAA	0.281
ATGATGAG	0.275
CATATGAG	-0.0409
GATCCTCC	-0.264
CACTGTCG	-0.11
AGGTCACT	-0.0104
AGTACGTG	0.365
ACACGTTC	0.214
CGTGACAA	0.188
ACGCACGC	0.316
GTACATGA	0.184
AGTACGAG	0.00509
ACTAATGG	0.00996
ACCGTATA	0.0367
AGTCATGC	-0.0777

Sequence	PBM E-score
ACTGACGG	-0.104
CATTGCAG	0.0387
CACGTCGA	0.278
ATGAGTCC	0.0501
ATTCAAGA	0.0257
CGAGCCTC	-0.324
AATAGCCA	0.204
ACGTTTAA	0.406
CTACGTTC	0.272
CTGGTTAC	-0.00958
TAGTGGAA	-0.149
AGATTACG	0.459
GTCTCCTA	0.0919
ATATTACA	0.175
ATTCGAAG	0.0402
AGCTCAAA	0.0839
AATGTCGA	0.217
CAATGATA	0.254
CCCCGTAA	0.0319
TCGTCAGA	0.307
ACGTGTGA	0.401
AGCCGGAG	0.0107
GCGCGTCC	-0.15
AATCCTGG	-0.199
ATGACGAC	0.466

Sequence	PBM E-score
ACGTCAAT	0.46
CGCGTAGA	0.0669
ACTGAAGA	0.0507
CTACGTCC	0.298
GACGTGAC	0.432
AGGCCAGG	-0.292
ATATGCCA	-0.0891
GCTACGGA	-0.0597
AGGTCCAT	0.0213
CGTCACTC	0.418
CACGTCCA	0.254
ACACGTTG	0.188
AGAGGTAG	-0.178
AGACTACG	0.136
CATAGAAC	-0.15
TGTCACAA	0.133
AAGACTGT	-0.142
CATGACTA	0.0134
GTGCATGA	0.133
ATGATGTC	0.446
GCAATGAA	0.128
ATAACGTC	0.425
CGTCATGC	0.469
GCACGTAC	0.34
ATCGTAAC	0.241

Sequence	PBM E-score
AAAATTCC	-0.152
GGTAACCA	-0.101
CCGTAAAG	0.0256
CTAACTTC	0.0478
TCGTAGCA	0.217
CCTACGCG	0.117
TACGTCCA	0.404
CAAGAAGA	-0.0303
ACTAAAGG	-0.0392
CCGTAAAA	0.053
TATTACCA	0.227
CCGTACTC	-0.132
AATTACCA	0.151
GCCTCAGA	-0.148
CGGCCTAG	-0.324
CCTGTTCA	-0.203
AGGCACAA	-0.0774
CTGTACCC	-0.24
GCCGTCGC	-0.133
AGTATTAG	0.00871
ACATTACG	0.425
AATGCCTA	-0.0242
ACGTGCGG	0.308
AGATACGA	0.208
GTGCCAAA	-0.0151

Sequence	PBM E-score
AGCTTCCT	0.0027
GTTCGTGA	-0.0757
GCGCCCGC	-0.165
ACGTACGT	0.473
AGCGAACC	0.0124
AACGTCAC	0.471
CACGTCAC	0.482
CGGTGGAA	-0.188
ACTCGTAA	0.345
AGACTTAT	-0.0312
ATCACTCC	-0.0415
GGGACGCA	0.0981
AAGTTCCA	-0.0591
GATGCGTA	0.272
ATTACAAA	0.234
GATTGGTA	-0.054
CCTCTGCA	-0.229
ACAGAGAG	-0.274
ATGCGTTA	0.247
GGCGTTAA	-0.0249
ACGCCATG	0.368
AGCCCTAT	-0.331
CTCACGTA	0.356
GTGACGCA	0.457
